Where “and” joins values, the source holds several entries; their conditions need not be identical. Identical values can stand only once. Inconclusive results are not listed. Where a call stands in place of a potency, no number is given. Where a structure was tested more than once in an assay, its records may differ in their call. Calls of active or inactive are those of the source. The call rests on the fitted dose curve; in most records, active means well fitted curve in the direction sought with a large enough effect; inconclusive means small, poorly fitted or top-dose-only effect, or another doubt; inactive means no such curve, though single readings can be large; an effect the other way counts as inactive or inconclusive.
Legend:
[1] = Viability qHTS for spleen associated tyrosine kinase inhibitor (SYKi) naive MV4-11 cells (AID 1963823); further: nearly all actives have a fitted effect of over 40% in size
Outline: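 Seeding of 500 SYKi-naive MV4-11 cells per well onto pre-dispensed compounds preceded a 72 hr incubation at 37 C. Luminescent CellTiter-Glo signal, read after 10 min at room temperature, reflected viable cells.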

[2] = Cellular viability qHTS for adrenocortical cancer (ACC) cell line SW-13 (AID 1963989); settings: SW-13 ACC cells viability, CellTiter-Glo, 48 h; activity (max response): stronger effect = lower value; further: nearly all actives have a fitted effect of over 65% in size;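 on activity (max response): cells grown in serum-free medium with ITS supplement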
Outline: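 SW-13 cells in ITS-supplemented serum-free DMEM were plated overnight, then exposed for 48 h at 37C to compound titrations (up to 46 uM final). Viability was read by CellTiter-Glo luminescence; four-parameter logistic fits gave IC50 and efficacy.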

[3] = Cellular viability qHTS for adrenocortical cancer (ACC) cell line NCI-H295R (AID 1963990); further: nearly all actives have a fitted effect of over 60% in size
Outline: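 Luminescent ATP read-out (CellTiter-Glo, 20 min RT) after 48 h drug exposure of NCI-H295R cells; a titration up to 46 uM final. Data normalized to doxorubicin (100% inhibition) and DMSO (0%); 4-parameter fit gives IC50, max response.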

[4] = Viability qHTS for spleen associated tyrosine kinase inhibitor (SYKi) drug resistant MV4-11 cells (AID 1963824); further: nearly all actives have a fitted effect of over 35% in size
Outline: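 SYK-inhibitor-resistant MV4-11 AML cells were seeded at 500 per well onto compound and cultured 72 hours (37 °C, 5% CO2). CellTiter-Glo was then added, and after 10 min at room temperature, luminescence gave viability.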
Potency means the concentration at half of the fitted maximal effect.

SMILES | Potency [1] | activity (max response) [2] | Potency [3] | Potency [2] | Potency [4]
CN1CCC[C@@H]1c1cccnc1 | inactive | -8.92% (inactive) | inactive | – | –
N#CC1(c2ccc(F)cc2)CCC(=O)CC1 | inactive | 6.7% (inactive) | inactive | – | –
COC(=O)CCCCC(CCSS/C(CCO)=C(\C)N(C=O)Cc1cnc(C)nc1N)SC(C)=O (stereo not given) | inactive | 8.22% (inactive) | inactive | – | –
Cc1c(F)cccc1NC(=O)Nc1ccc(Cl)c(S(=O)(=O)[C@H]2CCCNC2)c1O | inactive | -7.46% (inactive) | inactive | – | –
O=C1CC2(CCCC2)CC(=O)N1CCCCN1CCN(c2ncccn2)CC1 | 9.44 µM (active) | -4.13% (inactive) | inactive | – | –
C(=C\c1ccccc1)/CN1CCN(C(c2ccccc2)c2ccccc2)CC1 | inactive | -1.91% (inactive) | inactive | – | –
C1=C/COCc2cc(ccc2OCCN2CCCC2)Nc2nccc(n2)-c2cccc(c2)COC/1 | inactive and 118 nM (active) | – | 5.01 µM (active) | 4.47 µM (active) | –
O=C1Nc2ccc(Cl)cc2[C@@](C#CC2CC2)(C(F)(F)F)O1 | 16.6 µM (active) and 5.17 µM (active) | – | 22.4 µM (active) | 18.4 µM (active) and 25.1 µM (active) | –
CC(C)=CCC[C@@](C)(O)[C@H]1CC=C(C)CC1 | inactive | 18.9% (inactive) | inactive | – | –
O=C(O)CC(C(=O)O)n1c(O)c(C2=c3cc(Br)ccc3=NC2=O)sc1=S (stereo not given) | inactive | -4.1% (inactive) | inactive | – | –
CN[C@@H]1[C@H](O)[C@H](NC)[C@H]2O[C@@]3(O)C(=O)C[C@@H](C)O[C@H]3O[C@@H]2[C@H]1O | inactive | 16.5% (inactive) | inactive | – | –
CN(C)C(=O)Oc1ccc[n+](C)c1 | inactive | 13.3% (inactive) | inactive | – | –
O=C1NC(=O)/C(=C\c2ccc(-c3ccc(F)cc3)o2)S1 | 14.8 µM (active) | 3.49% (inactive) | inactive | – | –
CCCCc1ncc(/C=C(\Cc2cccs2)C(=O)O)n1Cc1ccc(C(=O)O)cc1 | inactive | 6.21% (inactive) | inactive | – | –
O=C1CN(/N=C/c2ccc([N+](=O)[O-])o2)C(=O)N1 | inactive | -20.9% (inactive) | 18.4 µM (active) | – | –
CC(=O)N1CCN(c2ccc(O)cc2)CC1 | inactive | 7.26% (inactive) | inactive | – | –
Nc1ccc(S(=O)(=O)NC(=O)c2ccccc2)cc1 | inactive | 4.69% (inactive) | inactive | – | –
Cc1cc2c(OCC(CNC(C)(C)C)OC(=O)c3ccccc3)cccc2[nH]1 (stereo not given) | inactive | 7.67% (inactive) | inactive | – | –
FC(F)(F)c1ccccc1-n1ccnc1 | inactive | 17.5% (inactive) | inactive | – | –
COc1cc(NS(=O)(=O)c2ccc(N)cc2)nc(C)n1 | inactive | 1.38% (inactive) | inactive | – | –
Oc1cccc2[nH]ccc12 | 5.31 µM (active) | 11.5% (inactive) | inactive | – | –
CC(=O)[C@@]1(O)CC[C@H]2[C@@H]3C[C@H](C)C4=CC(=O)C=C[C@]4(C)[C@@]3(F)[C@@H](O)C[C@@]21C | inactive | 3.6% (inactive) | inactive | – | –
O=C(O)c1ccc(CN2CCC(CN[C@@H]3C[C@H]3c3ccccc3)CC2)cc1 | inactive | 7.26% (inactive) | inactive | – | –
COc1ccccc1N1CCN(CCCCNC(=O)c2ccc(-c3ccc(C(C)=O)cc3)cc2)CC1 | inactive | -20.9% (inactive) | inactive | – | –

SMILES | Potency [1] | activity (max response) [2] | Potency [3] | Potency [2] | Potency [4]
Cc1ccc(O)c(-n2nc3ccccc3n2)c1 | inactive | -8.34% (inactive) | inactive | – | –
COC(=O)[C@@H]1[C@H]2C[C@H]3c4[nH]c5ccccc5c4CCN3C[C@@H]2CC[C@@H]1O | inactive | -16.5% (inactive) | inactive | – | –
OCc1ccc(Cl)cc1Cl | 0.0067 µM (active) | -2% (inactive) | inactive | – | –
C/C=C(/C)C(=O)O[C@H]1C(C)=CC23C(=O)C(C=C(CO)[C@@H](O)[C@]12O)[C@H]1[C@@H](C[C@H]3C)C1(C)C (stereo not given in full) | 0.0166 µM (active) | -8.96% (inactive) | inactive | – | –
CCc1cccc(CC)c1NC(=O)CN(CC(=O)O)CC(=O)O | inactive | 1.3% (inactive) | inactive | – | –
CC(C(O)c1ccc(O)cc1)N1CCC(Cc2ccccc2)CC1 (stereo not given) | inactive | -9.39% (inactive) | inactive | – | –
Cc1ncc(CSSCc2cnc(C)c(O)c2CO)c(CO)c1O | inactive | 9.04% (inactive) | inactive | – | –
COc1ccc(CCN(C)CCCN2CCc3cc(OC)c(OC)cc3CC2=O)cc1OC | inactive | 5.36% (inactive) | inactive | – | –
Cc1cc(C(C#N)c2ccc(Cl)cc2)c(Cl)cc1NC(=O)c1cc(I)cc(I)c1O (stereo not given) | 18.8 µM (active) | – | 3.66 µM (active) | 4.11 µM (active) | –
O=[N+]([O-])c1cccc(S(=O)(=O)NCCNS(=O)(=O)c2cccc([N+](=O)[O-])c2)c1 | inactive | -5.4% (inactive) | inactive | – | –
CC1(C)O[C@@H]2C[C@H]3[C@@H]4CCC5=CC(=O)C=C[C@]5(C)[C@H]4[C@@H](O)C[C@]3(C)[C@]2(C(=O)CO)O1 | inactive | -6.19% (inactive) | inactive | – | –
CC(C)(O)c1coc(S(=O)(=O)NC(=O)Nc2c3c(cc4c2CCC4)CCC3)c1 | inactive | 5.8% (inactive) | inactive | – | –
O=C(O)Cc1ccc(OCCNC[C@H](O)c2ccccc2)cc1 | inactive | 0.46% (inactive) | inactive | – | –
C[C@@H](O)[C@H]1C(=O)N2C(C(=O)O)=C(S[C@@H]3CN[C@H](CNS(N)(=O)=O)C3)[C@H](C)[C@H]12 | inactive | 7.35% (inactive) | inactive | – | –
CCOC(=O)Oc1ccc(CCNC(=O)[C@H](CCSC)NC(C)=O)cc1OC(=O)OCC | inactive | 3.57% (inactive) | inactive | – | –
CC(CCc1ccc2c(c1)OCO2)NN (stereo not given) | inactive | 9.04% (inactive) | inactive | – | –
CCCCC(CC)COC(=O)c1ccc(N(C)C)cc1 (stereo not given) | inactive | -4.79% (inactive) | inactive | – | –
COCc1c(C(C)C)nc(C(C)C)c(/C=C/[C@@H](O)C[C@@H](O)CC(=O)O)c1-c1ccc(F)cc1 | 0.168 µM (active) | – | 1.16 µM (active) | 2.59 µM (active) | –
COc1cc(-c2cn(C)c(=O)c3cnccc23)cc(OC)c1CN(C)C | inactive | -6.63% (inactive) | inactive | – | –
COc1cc2c(cc1OCCCN1CCCC1)N=C(N)C21CCC1 | inactive | -9.17% (inactive) | inactive | – | –
O=C1c2ccccc2S(=O)(=O)N1CCCCN1CCN(c2ncccn2)CC1 | inactive | -8.3% (inactive) | inactive | – | –
c1ccc2c(c1)CCc1ccccc1N2 | inactive | -6.25% (inactive) | inactive | – | –
C[C@H]1[C@H](O)O[C@@H]2O[C@@]3(C)CC[C@H]4[C@H](C)CC[C@@H]1[C@@]24OO3 | 0.731 µM (active) | – | 3.55 µM (active) | 12.6 µM (active) | –
O=C(CCCN1CC=C(n2c(=O)[nH]c3ccccc32)CC1)c1ccc(F)cc1 | inactive | -10.3% (inactive) | inactive | – | –

SMILES | Potency [1] | activity (max response) [2] | Potency [3] | Potency [2] | Potency [4]
CCN(CC)CCOC(=O)C(c1ccccc1)C1CCCCC1 (stereo not given) | inactive | 12.1% (inactive) | inactive | – | –
O=C1NC(=O)C(c2ccccc2)(c2ccccc2)N1 | inactive | -5.02% (inactive) | inactive | – | –
O=C1Cc2cc(Cl)ccc2N1 | inactive | 11.1% (inactive) | inactive | – | –
Nc1ccc(C(=O)Oc2ccccc2)c(O)c1 | inactive | -6.48% (inactive) | inactive | – | –
CC[C@H]1OC(=O)[C@H](C)[C@@H](O[C@H]2C[C@@](C)(OC)[C@@H](O)[C@H](C)O2)[C@H](C)[C@@H](O[C@@H]2O[C@H](C)C[C@H](N(C)C)[C@H]2O)[C@](C)(O)C[C@@H](C)C(=O)[C@H](C)[C@@H](O)[C@]1(C)O | inactive | 4.41% (inactive) | inactive | – | –
CCOCCn1c(N2CCCN(C)CC2)nc2ccccc21 | inactive | -8.77% (inactive) | inactive | – | –
CCN(CC)C(=O)Cc1csc(NS(=O)(=O)c2cccc(Cl)c2C)n1 | inactive | -19.2% (inactive) | inactive | – | –
CC1=C(c2ccc(NC(=O)c3c(F)cccc3F)cc2)CN(c2nccs2)CC1 | – | – | – | – | 2.59 µM (active)
CCOC(=O)c1ccc(N(C)c2csc(-c3ccccc3)n2)cc1 | – | – | – | – | inactive
C=C1CCC2C(C)(C(=O)OC)CCCC2(C)C1CCC(C)CC(=O)O (stereo not given) | – | – | – | – | inactive
O=C(CNC(=O)c1cccc(C(F)(F)F)c1)N[C@@H]1CCN(Cc2ccc(Cl)cc2)C1 | – | – | – | – | 23.1 µM (active)
Cc1nc(Nc2n[nH]c3c2CN(C(=O)NC(CN(C)C)c2ccccc2)C3(C)C)c2sccc2n1 (stereo not given) | – | – | – | – | 0.0164 µM (active)
COc1cc(/C=C/c2cc(O)cc(O[C@@H]3O[C@H](CO)[C@@H](O)[C@H](O)[C@H]3O)c2)ccc1O | – | – | – | – | inactive
COC(=O)[C@]1(Cc2ccc(O)c(CC=C(C)C)c2)OC(=O)C(O)=C1c1ccc(O)cc1 | – | – | – | – | 8.93 µM (active)
CC1CC2OCC3(O)CCC(O)C(C14CC(c1ccoc1)OC4=O)C23CO (stereo not given) | – | – | – | – | inactive
CC(=O)OC1CC(O)(C(C)C)C2C(OC(=O)c3ccc(O)cc3)C=C(C)C(=O)CC12C (stereo not given) | – | – | – | – | 11.2 µM (active)
C=C[C@H]1[C@H](O[C@@H]2O[C@H](CO)[C@@H](O)[C@H](O)[C@H]2O)OC=C2C(=O)N3Cc4c([nH]c5ccccc5c4=O)[C@@H]3C[C@H]21 | – | – | – | – | inactive
Cc1oc2nc3c(c(NC(=O)CN4CCCC4=O)c2c1C)CCCC3 | – | – | – | – | inactive
Nc1ncnc2c1ncn2CCNCCCCCO | – | – | – | – | inactive
O=C(Nc1ccc(Cl)cc1)c1ccccc1NCc1ccncc1 | – | – | – | – | 11.6 µM (active)
O=C1/C(=C/c2ccc(O)c(O)c2)Oc2ccccc21 | – | – | – | – | 0.517 µM (active)
CO[C@H]1/C=C\O[C@@]2(C)Oc3c(C)c(O)c4c(O)c(c5c(nc6cc(C)ccn65)c4c3C2=O)NC(=O)/C(C)=C\C=C/[C@H](C)[C@H](O)[C@@H](C)[C@@H](O)[C@@H](C)[C@H](OC(C)=O)[C@@H]1C | – | – | – | – | 16.4 µM (active)

Reference: PubChem BioAssay (NCATS)
